We go through 85 compounds from ChEMBL document CHEMBL3988442, “University of Dundee, Small-Polar-MMV Screening Library” (2021).

About 13,000 (27%) of roughly 48,000 compounds showed an effect of 50% or more. This is one part of the list.

This assay has as its system Wolbachia pipientis. Kind of assay: Anti-Wolbachia Cell-Based Screen. The format is functional. Further details: scale not given: in the data most compounds retested in dose-response had high values. As to conditions: 5 µM.
`Cl.O=C(N[C@H]1CN[C@H]2CCCO[C@H]21)c1cscn1`: the “Percent Effect” value is recorded as 6.195%.
To `Cc1ccc2nc(C)c(C)c(C(=O)N[C@H]3COC[C@@H]3N3CCCC3)c2c1` belongs -0.09991%; to `NC(=O)CN1CCCN(C(=O)Cc2ccc(F)c(Br)c2)CC1`, -2.154%; to `COc1c(CNCCc2c[nH]c3cc(F)ccc23)c(C(C)C)nn1C`, 79.98%.
In the case of `COc1cccc2c(=O)n(C3CCCNC3)cnc12` (stereo not given) it was -0.6392%; in that of `CC(C(=O)N(C)C)N1CCCN(C(=O)Oc2ccccc2)CC1` (stereo not given), -7.894%; in that of `COCCN1CCCC12CCCN(c1ncccn1)C2` (stereo not given), -3.4%.
Turning to `O=C(N1CCOCC1)[C@@]12CCO[C@@H]1CCN(Cc1ccncc1)C2.O=C(O)C(F)(F)F.O=C(O)C(F)(F)F`, the “Percent Effect” value came out at 97.63%.
To `CCN1CCC2(CCC1=O)CN(c1nccc(N)n1)CCN2C` (stereo not given) belongs -7.397%; to `CCN(CC)C[C@H]1CN2CC[C@H]1C[C@@H]2CNC(=O)c1ccco1`, -16.25%; to `CC(C)N1CCO[C@H]2CN(C(=O)Cc3ccsc3)C[C@H]21.O=C(O)C(F)(F)F`, 16.26%.
To `CNC(=O)[C@H]1C[C@@H]2CN(Cc3cccnc3OC)C[C@@H]2N1C(C)=O.O=C(O)C(F)(F)F.O=C(O)C(F)(F)F` belongs 92.23%; to `CCc1cc(CN(C)C(=O)CN2CC(c3ccccc3)CC2=O)on1` (stereo not given), -7.018%; to `CC(C)N1CCO[C@H]2CN(C(=O)Cc3cccs3)C[C@H]21.O=C(O)C(F)(F)F`, 10.95%.
In the case of `CC(C)CN1CCNC(=O)C12CCN(C(=O)c1ccccn1)CC2` it was -2.981%.
As for `Cc1ccc(CN2CC[C@@H]3[C@H]2CCC(=O)N3Cc2ccncc2)s1.O=C(O)C(F)(F)F.O=C(O)C(F)(F)F`, the “Percent Effect” value was determined as 13.87%.
In the case of `CC[C@@H]1N(Cc2cccnc2)CCC[C@]12CCC(=O)N2C.O=C(O)C(F)(F)F.O=C(O)C(F)(F)F` it was 114.6%.
Regarding `COCC(=O)NC[C@H]1C[C@@H]2CCN1C[C@@H]2c1cc(-c2cccs2)nn1C`, the “Percent Effect” value was -7.322%.
In the case of `CC[C@H]1CN2CC[C@H]1C[C@@H]2CNCc1ccc(OC)cc1` it was -6.876%; in that of `Cc1ccc(CN2CCO[C@@H]3[C@@H](OCc4cccnc4)CC[C@@H]32)o1`, 103.6%.
In the case of `COCCN1CCN(c2ccc(C)nn2)Cc2ccc(C)nc21.O=C(O)C(F)(F)F.O=C(O)C(F)(F)F`, the “Percent Effect” value was 113.9%.
`Cc1cc(C)nc(C2CCCNC2)n1.Cl.Cl` (stereo not given): the “Percent Effect” value is recorded as 131.4%.
In the case of `CS(=O)(=O)c1ccc(CC(=O)N2CCN3CCNC(=O)C3C2)cc1` (stereo not given) it was -12.31%.
With `Cn1cc(CN2CCN3C[C@H](Oc4cccnc4)C[C@H]3C2)cn1`, the “Percent Effect” value is recorded as -3.726%.
To `Cc1csc(CN2CCC[C@]3(C[C@@H](Oc4ccccn4)CO3)C2)n1.O=C(O)C(F)(F)F.O=C(O)C(F)(F)F` belongs 133.6%.
In the case of `Cc1noc(C)c1CN1CC[C@H]2OCC[C@@]2(C(=O)N2CCCO2)C1.O=C(O)C(F)(F)F` it was -1.065%; in that of `CCCS(=O)(=O)N1CCc2c(COCC)cncc2C1.O=C(O)C(F)(F)F`, 0.2019%.
Turning to `O=C(Cc1cccc(F)c1)N1CCN2C[C@H](Oc3cncnc3)C[C@H]2C1.O=C(O)C(F)(F)F`, the “Percent Effect” value is given as 1.194%.
To `O=C(Cc1ccc(CO)cc1)N1CCN(CC2CC2)[C@@H]2CS(=O)(=O)C[C@@H]21` belongs -14.38%.
In the case of `CC[C@H]1CN2CC[C@H]1C[C@@H]2CNCc1ccc(OC(F)(F)F)cc1` it was -1.711%.
In the case of `Cc1nc(C2(NCC(=O)NC(=O)NCC(F)(F)F)CCCCC2)no1` it was 132.3%; in that of `CCN1CCC12CCN(C(=O)c1cc(C)on1)C2.O=C(O)C(F)(F)F` (stereo not given), -17.49%; in that of `Cc1cccc(CN2CC[C@@H]3[C@@H]2CCN3C(=O)c2cnoc2C)n1`, -2.884%.
As for `CNC(=O)c1ccc2c(c1)C1(CCN(CC3CC3)CC1)C(=O)N2.O=C(O)C(F)(F)F`, the “Percent Effect” value is reported as 108.4%.
`CC(Cn1cccn1)NCc1nc(-c2cccs2)no1` (stereo not given): the “Percent Effect” value is -0.9937%.
In the case of `O=C1[C@H]2CN(C3CCOCC3)C[C@H]2CN1Cc1cccnc1` it was -4.896%.
In the case of `Cl.Cl.O=C(N[C@H]1CN[C@H]2CCCO[C@H]21)c1cccnc1` it was -6.399%; in that of `CC(C)NC(=O)C1CCC2(CCNCC2)C1` (stereo not given), -35.43%; in that of `Cc1noc(C)c1CN1CC[C@@H]2O[C@H](COCC(C)C)CC[C@@H]21.O=C(O)C(F)(F)F`, 9.009%.
In the case of `Cc1c(CN2CCCC(C(=O)c3ccc(C(C)(C)C)cc3)C2)cnn1C` (stereo not given), the “Percent Effect” value was 35.11%.
With `Cc1cnc(N2C[C@H]3CCN(CC4CC4)C[C@@H]3C2)nc1.O=C(O)C(F)(F)F`, the “Percent Effect” value is recorded as 6.173%.
In the case of `Cc1cc(CN2C[C@@H]3CN(C(=O)c4ccco4)CCO[C@@H]3C2)no1.O=C(O)C(F)(F)F`, the “Percent Effect” value is -7.73%.
For `Cc1cc(CN2C[C@@H]3CCCO[C@@H]3[C@H](NS(C)(=O)=O)C2)no1.O=C(O)C(F)(F)F`, the “Percent Effect” value was -7.292%.
For the compound `O=S(=O)(c1cccc(Cl)c1)N1C[C@@H]2CCN[C@@H]2C1`, the “Percent Effect” value was determined as -5.104%.
In the case of `O=C(O)C(F)(F)F.O=C(O)C(F)(F)F.O=C1[C@H]2CN(C3CCOCC3)C[C@H]2CN1Cc1ccncc1`, the “Percent Effect” value turned out to be -10.38%.
In the case of `CN1CCN(S(C)(=O)=O)Cc2cccnc21` it was 126.5%.
In the case of `Cc1ccc(N2CCN(C)c3ncccc3C2)nn1.O=C(O)C(F)(F)F` it was 6.797%; in that of `c1c[nH]c2nc(C3CCCNC3)nc-2c1` (stereo not given), 109%; in that of `CCCc1nc(C(=O)N[C@H]2COC[C@@H]2N2CCN(C)CC2)cs1`, 87.61%.
In the case of `CC(C)(C)c1cc(=O)[nH]c(C2(N)CCCC2)n1` it was 3.211%; in that of `COCCN1CCC2(CCCN(c3ncc(F)cn3)C2)C1` (stereo not given), 7.957%; in that of `N#Cc1cccc(N2CCCC3(CNCCO3)C2)n1.O=C(O)C(F)(F)F.O=C(O)C(F)(F)F` (stereo not given), 1.133%.
On to `CC(C)COc1ccc(C2SCC(=O)Nc3c2c(=O)[nH]n3C(C)C)cc1` (stereo not given), for which the “Percent Effect” value is given as 105.8%.
In the case of `CC(C)(O)c1cn(C[C@H]2C[C@@H]3CCN2C[C@@H]3C(=O)N2CCOCC2)nn1` it was -10.14%.
To `Cc1ccc2c(n1)N(C)CCN(Cc1cnn(C)c1)C2` belongs 75.85%; to `Cc1cccc(CN2CC3C[C@]3(NC(=O)c3ccco3)C2)n1` (stereo not given in full), -15.21%; to `Cc1nc(C2(NCC(=O)NCc3cccs3)CCCCC2)no1`, 113.6%.
To `COCCO[C@@H]1C[C@H]2CN(C(=O)c3cccnc3)CCN2C1` belongs -1.303%; to `O=C1Nc2ccccc2CC12CCCN2Cc1ccccn1` (stereo not given), 100.2%; to `O[C@@]1(CNCCCNc2cccnc2)CCCN2CCCC[C@@H]21`, 3.199%.
With `Cc1cccnc1CCNC(=O)[C@@]12CNC[C@@H]1CN(S(C)(=O)=O)C2`, the “Percent Effect” value came out at -16.39%.
In the case of `O=C(C1CCC1)N1CCO[C@@H]2CNC[C@@H]21` it was 7.79%.
To `Cc1noc([C@@H]2C[C@H]3CN(Cc4cc(C)on4)C[C@H]3O2)n1.O=C(O)C(F)(F)F` belongs 5.383%; to `COCCNC(=O)[C@@]12CCO[C@@H]1CCN(Cc1c(C)noc1C)C2.O=C(O)C(F)(F)F`, -6.3%.
In the case of `C/C(=C\c1ccco1)CN(C)C(C)Cc1cc(C)ccn1` (stereo not given) it was 32.02%; in that of `O=C(O)C(F)(F)F.O=C(O)C(F)(F)F.O=C1[C@H]2CN(Cc3ccoc3)C[C@H]2CN1Cc1ccncc1`, 1.4%; in that of `Cc1cc(CN2CC[C@@H]3O[C@@H](c4nnc(C)o4)C[C@H]3C2)no1`, 110.6%.
For `CCC1CCCCN1CCc1ccncc1` (stereo not given), the “Percent Effect” value was -22.38%.
With `O=C([C@H]1C[C@H]2OCC[C@H]2N(Cc2ccncc2)C1)N1CCCCO1`, the “Percent Effect” value is -15.5%.
Turning to `CC(C)c1ocnc1C(=O)N1CCC2(CC1)OCCO2`, the “Percent Effect” value is -1.453%.
For `CCN(C)c1ncc2c(c1C(=O)O)CCN(C1CCOC1)C2.O=C(O)C(F)(F)F.O=C(O)C(F)(F)F` (stereo not given), the “Percent Effect” value is listed as -4.446%.
In the case of `O=C(Cc1cnc(-c2c(Cl)cccc2Cl)s1)N1CCC2(CC1)OCCO2` it was 110.5%; in that of `O=C(O)C(F)(F)F.c1cnc(NC[C@@H]2CCC[C@@H]3CN(Cc4cc[nH]n4)C[C@@H]32)nc1`, -8.539%; in that of `COc1ccc2ncn(Cc3ncc[nH]3)c(=O)c2c1`, 121%.
To `COCCN1CC[C@]2(CN(Cc3cccnc3)C[C@H]2C)C1=O.O=C(O)C(F)(F)F.O=C(O)C(F)(F)F` belongs 106.1%; to `Cc1noc(C)c1CN1CCCC2(CCN(CC3CCCC3)C2)C1.O=C(O)C(F)(F)F` (stereo not given), 102.6%.
In the case of `COCCN1CCO[C@H]2CCN(C(=O)c3ccnnc3)CC[C@@H]21.O=C(O)C(F)(F)F` it was -6.928%; in that of `O=C(Cc1ccc(O)c(Cl)c1)N1CCN(CC2CC2)[C@@H]2CS(=O)(=O)C[C@@H]21`, 2.879%; in that of `O=C(O)C(F)(F)F.O=C(O)C(F)(F)F.c1ccc(CN2C[C@H]3CCC[C@@]3(COCC3CC3)C2)nc1`, 8.685%.
For `Cc1noc(C)c1CN1C[C@@H](OCC(=O)N(C)C)[C@H]2OCCC[C@H]21`, the “Percent Effect” value is -2.894%.
In the case of `Cc1cccc(CN2CC[C@@H]3[C@@H]2CCN3C(=O)Cc2ccsc2)n1.O=C(O)C(F)(F)F.O=C(O)C(F)(F)F` it was 119.7%; in that of `Cc1ncc(CN2CCC3(CCCN(CC4CCC4)C3)C2)cn1` (stereo not given), 97.43%.
On to `COc1cc(N2CC[C@@H]3[C@@H](CC2)OCCN3CC2CC2)ncn1`, for which the “Percent Effect” value worked out at 103%.
For `O=C(NC1CCC1)[C@H]1C[C@H]2NCCO[C@@H]2C1`, the “Percent Effect” value is given as -2.9%.
To `COCCn1c(C(=O)NCc2n[nH]c(C)n2)cc2ccccc21` belongs -4.273%.
